Assay outcomes: PubChem BioAssay, several laboratories
Most compounds without a hit are left out; they make up all but 6.9% or so of the library.
CSC inhib = cancer stem cell viability inhibitors, primary screen, luminescence | inhibition, % at 7.5 µM | 300,000 compounds, 1.1% hits | AID 2717, 2010 | cancer stem cell-like cells viability; in the data active = inhibition above about 75%; tested in HMLE shEcad cells
Mdm2 MdmX PPI = inhibitors of human Mdm2-MdmX association, primary screen, cell-based, luminescence, split luciferase, SaOS-2, uHTS; Protein Mdm4 (Homo sapiens) + E3 ubiquitin-protein ligase Mdm2 (Homo sapiens), …; SaOS-2 split-luciferase Mdm2/MdmX complementation; inhibition, % at 8 µM; 330,000 compounds, 3% hits; AID 485346, 2010;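 active = inhibition of at least 50% at 8 µM in the primary screen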
Target sequence (O15151 whole entry, looked up): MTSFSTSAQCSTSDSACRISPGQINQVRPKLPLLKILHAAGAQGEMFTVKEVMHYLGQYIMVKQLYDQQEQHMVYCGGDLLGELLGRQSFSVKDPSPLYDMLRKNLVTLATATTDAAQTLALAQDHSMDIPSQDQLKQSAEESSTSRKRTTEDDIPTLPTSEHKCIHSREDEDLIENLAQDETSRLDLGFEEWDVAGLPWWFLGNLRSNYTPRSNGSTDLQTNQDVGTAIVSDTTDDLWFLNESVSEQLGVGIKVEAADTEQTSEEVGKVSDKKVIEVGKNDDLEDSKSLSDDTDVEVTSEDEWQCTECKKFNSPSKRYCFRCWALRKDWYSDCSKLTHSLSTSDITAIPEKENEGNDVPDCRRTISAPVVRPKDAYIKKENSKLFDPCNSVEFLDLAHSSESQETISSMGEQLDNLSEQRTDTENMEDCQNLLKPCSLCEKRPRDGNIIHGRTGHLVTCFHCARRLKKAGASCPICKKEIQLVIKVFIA
Target sequence (Q00987 whole entry, looked up): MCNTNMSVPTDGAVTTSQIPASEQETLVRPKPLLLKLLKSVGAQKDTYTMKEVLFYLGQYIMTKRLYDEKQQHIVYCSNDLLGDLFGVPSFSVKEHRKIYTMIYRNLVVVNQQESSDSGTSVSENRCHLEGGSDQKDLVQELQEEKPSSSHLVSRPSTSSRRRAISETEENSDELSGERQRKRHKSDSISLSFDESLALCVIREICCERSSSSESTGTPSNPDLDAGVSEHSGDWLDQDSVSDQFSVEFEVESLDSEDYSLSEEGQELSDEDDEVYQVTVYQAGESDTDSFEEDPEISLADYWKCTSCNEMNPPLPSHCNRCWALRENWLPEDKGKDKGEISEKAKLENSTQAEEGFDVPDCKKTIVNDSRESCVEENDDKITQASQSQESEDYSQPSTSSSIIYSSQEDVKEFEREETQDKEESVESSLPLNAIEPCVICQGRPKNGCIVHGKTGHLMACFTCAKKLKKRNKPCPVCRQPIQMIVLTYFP
SKKanGAS inh = S. pyogenes SKKanGAS growth inhibitors in kanamycin, primary screen, streptokinase expression inhibitor project, SKKanGAS strain, BacTiter-Glo luminescence; 6 h; inhibition, % at 7.5 µM; 300,000 compounds, 1.3% hits; AID 1662, 2009;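 active = mean replicate score, as percent of positive control median, at least 50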;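 also: strain carries kanamycin resistance gene driven by streptokinase promoter and grows in 40 µg/ml kanamycin; loss of luminescence reflects streptokinase promoter inhibition or plain growth inhibition; 0% = median of DMSO wells and 100% = positive control at its reference dose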
MPTP inh = mitochondrial permeability transition pore inhibitors, primary screen, biochemical, isolated mouse mitochondria, absorbance | Ca2+ swelling absorbance, 30 min | inhibition, % at 10 µM | 360,000 compounds, 1.4% hits | AID 602449, 2012;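 active = inhibition of 50% or more, scaled per plate between neutral and stimulator controls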;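 also: 0% = DMSO wells given calcium and 100% = 1 mM EGTA wells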
Beta cell apopt = inhibitors of cytokine-induced beta cell apoptosis, primary screen, luminescence | INS-1E cytokine-induced death, ATP luminescence, 48 h; percent of positive-control rescue, neutral wells zero | protection from apoptosis, % (concentration not given with the values) | 300,000 compounds, 0.8% hits;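 active = Every replicate reaches about 75%, or at least half do and their mean reaches it too, limit read from the data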;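 also: 0% = cytokine-treated negative control wells and 100% = positive control rescue; higher means more ATP so stronger rescue from cytokine killing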
GRIN3A LBD mod = binders of NR3A ligand-binding domain, primary screen, biophysical, differential scanning fluorimetry, uHTS. Glutamate receptor ionotropic, NMDA 3A (GRIN3A) ligand-binding domain. NR3A LBD differential scanning fluorimetry, Tm shift; 0% = protein alone, 100% = glycine-bound protein. Tm shift relative to glycine control, % at 25 µM. 340,000 compounds, 2.5% hits;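 active = melting temperature shift of at least 10% of the positive control shift, at one fixed dose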
* marks the source's active call; other numbers are inactive results; / = no result given.

SMILES	CSC inhib	Mdm2 MdmX PPI	SKKanGAS inh	MPTP inh	Beta cell apopt	GRIN3A LBD mod
COc1ccc(C(=O)CC(=O)C(=O)Nc2ccccc2C(F)(F)F)cc1	3	17	85*	3	16	0
O=C(CNCc1ccccn1)Nc1ccc([N+](=O)[O-])cc1C(=O)Nc1ccccc1F	0	5	2	0	2	-6
CCOc1ccc(Cn2c(=O)oc3ccccc32)cc1	/	10	1	1	/	-1
O=C(Nc1ccc(/C=C/c2nc3ccccc3o2)cc1)c1cccc(C(F)(F)F)c1	15	24	1	-10	22	17*
Cc1cccc(C(=O)NNC(=S)NC(=O)c2ccccc2)c1	25	36	96*	28	17	-2
Cc1ccc(-c2nc3ccc(Br)cn3c2CC(C)(C)C)cc1	/	/	/	-1	/	/
COCCNC(=O)/C(C#N)=C/c1ccc(O)c([N+](=O)[O-])c1	-5	16	5	0	4	-5
S=C(NCc1ccc2c(c1)OCO2)Nc1ccc(-c2nc3ccccc3[nH]2)cc1	27	-31	6	3	/	26*
CSCCC(NC(=O)c1ccccc1Br)C(=O)NNC(=O)C1COc2ccccc2O1 (configuration not stated)	/	/	/	-1	/	-2
Cc1ccnc(NC(=O)c2ccc([N+](=O)[O-])s2)c1	3	-10	5	-1	82*	2
CC(=O)Nc1cccc(NC(=O)CSc2nc3c(c(=O)n(C)c(=O)n3C)n2C)c1	5	1	-2	1	-3	1
Clc1ccc2c(c1)nc1n2CCCC1	-6	-10	-2	-1	3	15*
O=C(Nc1nnc(-c2ccc(Br)cc2)o1)c1cccc(N2C(=O)CCC2=O)c1	14	-9	88*	-3	/	-5
O=C(N/N=C/c1ccc(-c2cccc([N+](=O)[O-])c2)o1)[C@H]1C[C@@H]1c1ccccc1	15	31	17	2	6	15*
CCOc1ccc(CN2CCNC(=O)C2CC(=O)NCCN2CCOC2=O)cc1 (configuration not stated)	1	16	-4	0	0	16*
O=C(N/N=C/c1c[nH]c2c1ccc1ccccc12)c1ccc([N+](=O)[O-])cc1	1	-9	0	0	-2	39*
c1ccc(-c2nnc(-c3ccccn3)nc2NC2CCCCC2)cc1	-11	17	104*	0	96*	-3
Cc1ccc(N(C)C(=O)c2ccc3c(Cl)c4c(nc3c2)CCC4)cc1C	/	-3	6	-2	5	-3
O=C(Nc1cccc(-c2cnc3ccccc3n2)c1)C1CC(=O)N(c2ccccc2)C1 (configuration not stated)	-3	14	15	-1	1	-3
CCc1ccccc1NC(=O)COC(=O)c1cccs1	-3	-1	4	1	-4	-1
Nc1nc(N)nc(-c2cc(F)ccc2O)n1	3	28	/	-1	-2	0
CCOC(=O)N1CCN(C(=O)c2ccc3c(c2)NC(=O)/C(=C/c2ccccc2)S3)CC1	7	9	93*	1	4	-2
CCc1ccc(N(CC(=O)Nc2ccccc2C(=O)N2CCCC2)S(C)(=O)=O)cc1	5	1	-2	0	-1	-2
CC(C)c1c(C(=O)N/N=C/C=C/c2ccccc2)nnn1-c1nonc1N	-15	18	46	0	-1	17*
COc1ccc(-c2noc3c2-c2nc(-c4ccccc4C)sc2CC3)cc1	76*	41	0	/	1	-1
SMILES	CSC inhib	Mdm2 MdmX PPI	SKKanGAS inh	MPTP inh	Beta cell apopt	GRIN3A LBD mod
O=C(O)c1ccc(Nc2nc(-c3cccnc3)cs2)cc1	-3	-9	8	-1	-7	0
N=C1S/C(=C\c2cn[nH]c2-c2ccc(F)cc2)C(=O)N1c1ccccc1F	73	-28	60*	-2	-26	6
O=C(/C=C/c1ccccc1Cl)c1cccnc1	18	13	9	-1	-2	0
CCc1ccc(NC(=O)C(C)OC(=O)c2cc(=O)[nH]c3ccc(S(=O)(=O)Nc4ccc(F)cc4)cc23)cc1 (configuration not stated)	20	-17	29	4	-19	13*
CC12CCC(=O)N1C(C(=O)NCc1ccccc1Cl)CS2 (configuration not stated)	/	-6	-1	-1	1	3
c1ccc2c(c1)oc1c(N3CCOCC3)ncnc12	-3	12	-2	2	-1	-2
CC(C)n1c(Oc2ccc(F)cc2)nc2c1c(=O)n(C)c(=O)n2C	-10	19	23	-2	-10	-2
Cc1ccc(NC(=O)Nc2cccc(Cl)c2)c(C(=O)O)c1	-6	5	0	11	-8	12*
O=S(=O)(NCC1CCN(c2ccc(S(=O)(=O)N3CCOCC3)cc2)CC1)c1ccc(F)cc1	34	-2	1	-1	16	-2
Cc1cccc2sc(NS(=O)(=O)c3ccccc3)nc12	-5	-16	12	-2	1	-5
CCN(CC)S(=O)(=O)c1ccc(N2CCCC2)c(NC(=O)C2=NN(c3ccccc3)C(=O)CC2)c1	16	9	/	-2	4	4
COc1ccccc1Cn1nnc2c(=O)[nH]c(C3CCN(C(=O)c4ccccc4Cl)CC3)nc21	-28	33	91*	-1	-3	0
NNc1cc([N+](=O)[O-])cc2c1C(=O)N(Cc1ccccc1)S2=O (configuration not stated)	-6	0	-2	-2	-7	2
Clc1ccc(CN2CCN(c3ccccc3)CC2)cn1	7	-11	-3	0	-3	0
COc1ccc(OCC(=O)NNC(=S)NC(=O)c2ccc(Br)o2)cc1	/	22	71*	2	-5	-6
Cc1ccc(NC(=O)c2cccs2)cc1	6	-5	1	-1	3	-10
Cc1cc(C(=O)N/N=C/c2c[nH]c3ccccc23)cs1	24	-5	-3	0	-2	27*
CCOc1ccc(/C=N/NC(=O)c2ccc(CSc3nc4ccccc4[nH]3)cc2)cc1	35	-16	15	2	-1	11*
O=C(NCc1cccnc1)c1ccc(-c2cc3ccccc3oc2=O)cc1	59	-40	-13	6	101*	5
